Only a selection was taken, and hits are over-represented in it overall.
Sm TGR inh – blocks Schistosoma mansoni thioredoxin glutathione reductase; AID 485364; Q962Y6; Potency, µM (series often up to 114 µM), most hits filed as inhibitors; purified TGR, DTNB reduction, TNB absorbance 405 nm; hit rate 3% among 360,000; further: nearly all actives have a fitted effect of over 60% in size
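TGR 20 nM + NADPH 100 uM (dispensed conc.), cpd preinc 15 min RT; start with NADPH (500 uM addition) then DTNB (15 mM addition). Kinetic TNB absorbance, 405 nm filter. Four-parameter Hill fit across titration.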
Shiga inhibitor – Shiga toxin inhibition; Vero cells, Shiga toxin protein synthesis inhibition reporter; inhibition, % at 38.7 µM; hit rate 9.2% among 290,000; AID 2315; in the data active means inhibition mostly above about 28%, no sharp cut-off; inactive means mostly below about 43%
Cycloheximide cs – counter-screen hit for Shiga toxin inhibitors, cycloheximide | cell reporter, cycloheximide protein synthesis inhibition counterscreen | max response, % | hit rate 12% among 300,000 | AID 2314; in the data active means max response mostly above about 13%, no sharp cut-off; inactive means mostly below about 14%; further: read at 38.3 µM for the half of the compounds with a filed dose
Tb PYK inh – blocks Trypanosoma brucei pyruvate kinase; Potency, µM (top dose mostly 76.8 µM), hits mostly inhibitors; Q57TT1; AID 624173; hit rate 0.12% among 410,000; TbPYK enzyme, Kinase-Glo Plus ATP luminescence, 45 min; further: nearly all actives have a fitted effect of over 50% in size
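Enzyme and substrate buffer are dispensed first and compound is pin-transferred. ADP at 130 uM final then starts the reaction, which runs 45 min at room temperature. Detection reagent is added for 10 min before luminescence is imaged.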
LmPK inhibitor – LmPK (Leishmania mexicana) enzyme inhibition; Q27686; purified LmPK, Kinase-Glo ATP luminescence, 1 h; hit rate 0.37% among 290,000; Potency, µM (highest dose often 57.5 µM), most hits filed as inhibitors; AID 1721
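0.1 nM LmPK, 0.5 mM PEP, 0.1 mM ADP; 50 mM imidazole pH 7.2, 7 mM MgCl2, 50 mM KCl; 1 h RT. Kinase-Glo luminescence readout, normalized to no-enzyme (full inhibition) and uninhibited wells.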
FBPA Giardia inh – Giardia lamblia aldolase inhibition; A8B2U2; purified Giardia FBPA; Potency, µM (top dose mostly 59.6 µM), hits mostly inhibitors; hit rate 0.71% among 290,000; AID 2451; further: nearly all actives have a fitted effect of over 55% in size
Target sequence (A8B2U2 whole entry, looked up): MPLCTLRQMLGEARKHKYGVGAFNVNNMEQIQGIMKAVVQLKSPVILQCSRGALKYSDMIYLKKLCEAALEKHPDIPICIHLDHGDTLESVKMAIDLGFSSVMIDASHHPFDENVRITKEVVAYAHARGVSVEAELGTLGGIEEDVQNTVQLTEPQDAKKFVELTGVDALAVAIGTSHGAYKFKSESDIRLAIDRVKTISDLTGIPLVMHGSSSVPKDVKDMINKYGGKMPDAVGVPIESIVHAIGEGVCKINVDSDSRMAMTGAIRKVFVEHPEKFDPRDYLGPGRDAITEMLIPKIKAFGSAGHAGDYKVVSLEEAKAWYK
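Giardia FBPA (40 nM reagent) was preincubated 10 min at RT with compound (up to 57.5 uM final), then substrate plus GAPDH/TPI/NAD/arsenate coupling system with diaphorase/resazurin was added; resorufin fluorescence (525/598 nm) was read after 20 min.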
Numbers stand for hits; - = inactive; ? = inconclusive; . = no result given; + = active, no number; ! = not confirmed by another sample; [ ] = dose if it differs, or a comment. Unless noted, the call rests on the fitted dose curve; in most records, active means well fitted curve in the direction sought with a large enough effect; inconclusive means small, poorly fitted or top-dose-only effect, or another doubt; inactive means no such curve, though single readings can be large; an effect the other way counts as inactive or inconclusive.

SMILES | Sm TGR inh | Shiga inhibitor | Cycloheximide cs | Tb PYK inh | LmPK inhibitor | FBPA Giardia inh
CCCCCCCCCCCCCCCC(=O)OC[C@@H](NC(=O)C(Cl)Cl)[C@H](O)c1ccc([N+](=O)[O-])cc1 | . | . | . | - | . | .
COc1ccc(CNC(=O)CCCOc2cc(=O)n(C)c3ccccc23)cc1 | - | - | - | - | - | -
Cc1occc1-c1nnc(SCC(=O)N2CCCCC2)n1C | - | . | . | - | . | .
CC1(CN2CCC(n3c(=O)[nH]c4ccccc43)CC2)OCc2ccccc2-n2cccc21 (configuration not stated) | . | - | - | - | . | -
Cc1nc2ccn(Cc3cccs3)c(=O)c2cc1C(=O)N1CCN(c2ccccc2F)CC1 | - | . | . | - | . | .
Cc1ccc2nc3c(cc(S(=O)(=O)c4ccccc4)c(=N)n3Cc3ccco3)c(=O)n2c1 | - | 39 | 33 | - | - | -
CCCCc1nnc(NC(=O)C2=COCCO2)s1 | - | 68.8 | 39.6 | - | - | .
Cc1cn(CCC(=O)Nc2ccccc2N2CCOCC2)c2ccccc12 | - | 75 | 50 | - | - | -
Cc1ccc(/C=C2/SC(=O)NC2=S)o1 | ? | - | - | - | - | ?
CCN(CC)CCCNC(=O)Cn1cnc2sc(C)c(S(=O)(=O)N3CCC(C)CC3)c2c1=O | - | - | - | - | - | -
Cc1ccc2nc(-c3ccc(NC(=O)COC(=O)c4ccco4)cc3)sc2c1 | - | 79.9 | 46.0 | - | - | -
Cc1ccccc1NCc1nc2ccccc2n1C | - | 84.2 | 55.3 | - | - | -
Cc1cc(NC(=O)CCS(=O)(=O)c2cc(Br)cc3c2N(C(=O)C2CC2)CC3)ccc1Br | - | . | . | - | . | .
Cc1ccc(-c2nc(CS(=O)CC(=O)NC3CCC(C)CC3)c(C)o2)cc1 (configuration not stated) | 14µM | - | - | - | - | -
COC(=O)c1ccc(N=NNc2cccc(Br)c2)cc1 | - | 74.3 | 63.4 | - | - | -
Oc1[nH]c2ccccc2c1C=Nc1ccccc1 | - | 74.0 | 33.1 | - | - | -
O=c1[nH]c2ccsc2c(=O)n1-c1ccc(F)cc1 | - | - | - | - | - | -
CC1CCN(c2ccc(/C=N/n3nnnc3N)cc2[N+](=O)[O-])CC1 | - | - | - | - | - | -
O=C(NCc1cccnc1)Nc1ccccc1 | - | - | - | - | - | -
O=C(CSc1ccccn1)c1ccc(F)cc1 | -[11.4 µM] | 58 | 34 | - | - | -
COc1ccc(CCNC(=O)CCS(=O)(=O)c2cc3c(cc2Cl)NC(=O)CO3)cc1OC | - | . | . | - | . | .
Cc1cc(C(=O)NCCCC(=O)O)c(C)o1 | - | - | - | . | - | -
CCOc1cc(C2/C(=C(/O)c3ccc(OC(C)C)cc3)C(=O)C(=O)N2CCCOC)ccc1O (configuration not stated) | - | 87.1 | 48.3 | - | - | -
C/C(Cn1cnc([N+](=O)[O-])n1)=N\NC(=O)c1ccccc1O | - | 39.3 | 23.6 | - | - | -
CC(=O)Nc1nc2c(ccc3ccccc32)s1 | - | - | 9.9 | - | - | -
SMILES | Sm TGR inh | Shiga inhibitor | Cycloheximide cs | Tb PYK inh | LmPK inhibitor | FBPA Giardia inh
CCN=c1scc(-c2cccs2)n1/N=C/c1cc(OC)ccc1O | - | - | 51 | - | - | -
COc1ccc2nc(N=NC3=C(O)CC(C)(C)CC3=O)sc2c1 | - | - | 27.5 | - | - | ?
Cc1c(O)nc(SC2CC(=O)N(c3cc(Cl)cc(Cl)c3)C2=O)[nH]c1=O (configuration not stated) | . | . | . | - | . | .
CCOC(=O)c1c(N2C(=O)C3C4C=CC(O4)C3C2=O)sc2c1CCCC2 (configuration not stated) | 3.2µM | - | - | ? | - | -
Cn1nccc1C(=O)OCC(=O)Nc1ccccc1 | - | - | - | - | - | -
CCCCC(=O)Nc1ccc(C(=O)NN2C(=O)c3ccccc3C2=O)cc1 | - | - | - | - | - | -
CCn1cnc2cc(NCc3ccc(N(C)C)cc3)ccc21 | 8.9µM | 154 | 52 | - | - | -
CCC(C)[C@H](NC(=O)C1CC(=O)N(c2ccc(OC)cc2)C1)C(=O)NC1CCCC1 (some centres not stated) | - | - | - | - | - | .
CCOc1ccc(C(=O)CCN2CCCCC2)cc1 | 0.32µM | - | - | - | - | -
C[C@@]12CC[C@@H]3c4ccc(O)cc4C[C@H](CCCCCCCCCS(=O)CCCC(F)(F)C(F)(F)F)[C@H]3[C@@H]1CC[C@@H]2O (some centres not stated) | . | . | . | . | . | -
Cc1noc(C)c1C(=O)Nc1ccc(Cl)cc1C(F)(F)F | - | - | - | - | - | -
Cc1ccc(N(Cc2ccco2)C(=O)c2ccc(N3CCCCC3)c([N+](=O)[O-])c2)cc1 | - | 105.6 | 43.7 | - | - | -
O=[N+]([O-])c1ccc(N=Nc2c(Cl)cc(O)cc2Cl)cc1 | - | 111.2 | 28.6 | - | 22.4µM | -
NCCCC[C@H](N)C(=O)N[C@@H](CCCN=C(N)N)C(=O)N1CCC[C@H]1C(=O)N1CCC[C@H]1C(=O)NCC(=O)N[C@@H](Cc1ccccc1)C(=O)N[C@@H](CO)C(=O)N1CCC[C@H]1C(=O)N[C@@H](Cc1ccccc1)C(=O)O | . | - | - | . | . | -
Cc1ccc(C2=Nc3ccccc3NC(C)(c3ccc(C)o3)C2)o1 (configuration not stated) | 35µM | 82 | 60 | - | - | -
N#CCCN1CCN(CCC#N)C1=S | . | . | . | - | . | .
Clc1ccc(CSc2nnc(-c3ccccn3)n2Cc2cccs2)cc1Cl | . | . | . | - | . | .
c1ccc(-c2noc(-c3ccco3)n2)nc1 | - | 36 | 29 | - | 16µM | -
COc1ccc(-c2csc(N)n2)cc1F | - | 64.3 | 39.1 | - | - | -
O=C(NCc1ccc2c(c1)OCO2)c1ccc(Br)s1 | - | - | 11.6 | - | - | -
O=C(NC1CC1)c1ccc(F)cc1Cl | - | - | - | - | - | -
COc1ccccc1C(=O)NCCOc1ccc(C)c(C)c1 | - | 39 | 25 | - | - | -
CCOc1ccc(NC(=O)CCSc2ccc3ccccc3n2)cc1 | - | - | 15 | - | - | -
Cc1ccc(OCCNC(=O)c2cccc(C)c2)cc1 | - | - | - | - | - | -
COc1ccc(CCNC(=O)c2ccc3c(c2)N=C(C)c2ccccc2S3)cc1OC | - | . | . | - | . | .
CCCc1ncc(C[n+]2ccccc2C)c(N)n1 | 45µM | . | . | - | . | ?
COc1ccccc1CN1CCCC2(CCN(C(=O)c3ccco3)CC2)C1 | . | . | . | - | . | -
CC(=O)c1ccc(N2CCN(C(=O)c3ccc(Cn4c(=O)[nH]c5ccccc5c4=O)cc3)CC2)cc1 | - | . | . | - | . | .
CC(=O)c1csc(-c2ccccc2)n1 | - | 41 | 16 | - | - | -

Assay outcomes as filed in PubChem.
